The supplement of paper PMC8728848
Many of the other results were omitted from the sample, so the strongest signals are more common in it than they were.

Experiments:
Assay in all cases: glycan array binding signal (z-score within array); higher = stronger binding
Details in all cases: glycan notation: IUPAC condensed, linker removed
[1] = target: Fuc(a1-2)Gal(b1-3)GlcNAc
Procedure, shortened: (§1)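 The binding signal is a Z-score computed within each array. Data were drawn from 3228 arrays in the Consortium for Functional Glycomics database, restricted to those with a known protein sequence. Scores were averaged over arrays of the same protein sequence at different concentrations or buffers, and over linkers, and negative values can be taken as non-binding.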

[2] = target: Fuc(a1-2)Gal(b1-3)[Fuc(a1-4)]GlcNAc
Procedure, shortened: as §1

[3] = target: Fuc(a1-2)Gal(b1-4)GlcNAc
Procedure, shortened: as §1

[4] = target: Fuc(a1-2)[Gal(a1-4)]Gal(b1-4)GlcNAc
Procedure, shortened: as §1

[5] = target: Fuc(a1-2)[GalNAc(a1-4)]Gal(b1-4)GlcNAc
Procedure, shortened: as §1

[6] = target: Gal(a1-3)Gal(b1-4)GlcNAc
Procedure, shortened: as §1

[7] = target: Gal(a1-4)GlcNAc
Procedure, shortened: as §1

[8] = target: Gal4S(b1-4)GlcNAc
Procedure, shortened: as §1

[9] = target: GalNAc(a1-3)Gal
Procedure, shortened: as §1

[10] = target: Glc(a1-4)Glc
Procedure, shortened: as §1

[11] = target: GlcNAc(a1-6)Gal(b1-4)GlcNAc
Procedure, shortened: as §1

[12] = target: Kdn(a2-3)Gal(b1-4)GlcNAc
Procedure, shortened: as §1

[13] = target: Man(a1-2)Man(a1-3)Man
Procedure, shortened: as §1

[14] = target: Man(a1-3)[Man(a1-6)]Man
Procedure, shortened: as §1

[15] = target: Man(a1-3)[Man(a1-6)]Man(b1-4)GlcNAc(b1-4)GlcNAc
Procedure, shortened: as §1

[16] = target: Neu5Ac(a2-3)Gal(b1-4)GlcNAc(b1-3)Gal(b1-4)GlcNAc
Procedure, shortened: as §1

[17] = target: Neu5Ac(a2-8)Neu5Ac(a2-3)[GalNAc(b1-4)]Gal(b1-4)Glc
Procedure, shortened: as §1

[18] = target: Neu5Ac(a2-8)Neu5Ac(a2-8)Neu5Ac
Procedure, shortened: as §1

[19] = target: Neu5Ac9Ac(a2-6)Gal(b1-4)GlcNAc
Procedure, shortened: as §1

B1: CV-IIL (Chromobacterium violaceum) (protein)
chain: AQQGVFTLPARINFGVTVLVNSAATQHVEIFVDNEPRAAFSGVGTGDNNLGTKVINSGSGNVRVQITANGRQSDLVSSQLVLANKLNLAVVGSEDGTDMDYNDSIVILNWPLG
- glycan array binding signal (z-score) [1]: 2.67
- glycan array binding signal (z-score) [2]: 2.2
- glycan array binding signal (z-score) [3]: 2.98
- glycan array binding signal (z-score) [4]: 1.68
- glycan array binding signal (z-score) [5]: 1.2
- glycan array binding signal (z-score) [6]: -0.501
- glycan array binding signal (z-score) [7]: -0.501
- glycan array binding signal (z-score) [8]: -0.501
- glycan array binding signal (z-score) [9]: -0.502
- glycan array binding signal (z-score) [10]: -0.49
- glycan array binding signal (z-score) [11]: -0.501
- glycan array binding signal (z-score) [12]: -0.502
- glycan array binding signal (z-score) [13]: 1.55
- glycan array binding signal (z-score) [14]: 2.82
- glycan array binding signal (z-score) [15]: 2.82
- glycan array binding signal (z-score) [16]: -0.498
- glycan array binding signal (z-score) [17]: -0.501
- glycan array binding signal (z-score) [18]: -0.501
- glycan array binding signal (z-score) [19]: -0.502
